Test results reported in PubChem BioAssay (NCI).
The panel holds about 83,000 compounds, 20% with a hit somewhere; the sample as a whole holds those more often.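 For each line, cells grew in 96-well plates with the test compound present at a single concentration for 48 hours.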 Calls of active or inactive are those of the source. Rule for the calls: active = growth percent below 10; inactive = the rest.

What was measured:
Assay in all cases: NCI-60 one-dose screen, 48 h (100 = growth as untreated, 0 = no growth, -100 = all killed)
Conditions in all cases: 10 µM unless noted
[1] = system: NCI-H23 lung
[2] = system: NCI-H226 lung
[3] = system: NCI-H322M lung
[4] = system: HOP-62 NSCLC
[5] = system: NCI-H460 lung
[6] = system: HOP-92 NSCLC
[7] = system: NCI-H522 lung
[8] = system: A549/ATCC NSCLC
[9] = system: 786-0 renal
[10] = system: DU-145 prostate
[11] = system: K-562 leukemia
[12] = system: MALME-3M melanoma
[13] = system: MDA-MB-231 breast
[14] = system: SF-268 CNS
[15] = system: SF-295 CNS
[16] = system: SF-539 CNS
[17] = system: UACC-257 melanoma
[18] = system: M14 melanoma
[19] = system: RXF 393 renal

Measured: growth

O=C1Nc2ccccc2SC1c1ccccc1Cl (stereo not given)
inactive: [1] 102% | [2] 104% | [3] 95.6% | [4] 96.3% | [5] 116% | [6] 69.2% | [7] 103% | [8] 90% | [9] 97.5% | [10] 108% | [11] 41.2% | [12] 81.9% | [13] 98.9% | [14] 87.8% | [15] 58.2% | [16] 109% | [17] 100% | [18] 93.7%

O=C1CSC(c2ccc(O)cc2)N1c1nnc(Cn2cnnc2)o1 (stereo not given)
inactive: [1] 100% | [2] 98.6% | [3] 95.8% | [4] 99.8% | [5] 115% | [6] 71.9% | [7] 99.1% | [8] 90.3% | [9] 94.1% | [10] 93.3% | [11] 45.3% | [12] 54.1% | [13] 94.8% | [14] 70.3% | [15] 38.6% | [16] 97.6% | [17] 96.9% | [18] 94.6%

CCOC(=O)Cc1csc2nc(-c3ccccc3)nn12
inactive: [1] 97.9% | [2] 101% | [3] 125% | [4] 103% | [5] 108% | [6] 79.1% | [7] 103% | [8] 105% | [9] 92% | [10] 108% | [11] 128% | [13] 104% | [19] 110% | [14] 105% | [15] 127% | [16] 95.6% | [17] 119% | [18] 104%

CN(C)CCCCNc1ccc(NCCCCN(C)C)c2c1C(=O)c1c(O)ccc(O)c1C2=O
active: [1] -68.5% | [5] -79.1% | [7] -77.9% | [8] -82.9% | [9] -75.1% | [11] -54.5% | [13] -78.2% | [19] -96% | [15] -81.5% | [18] -63.3%
inactive: [2] 102% | [3] 56.1% | [4] 69.4% | [6] 40.6% | [10] 58.3% | [12] 130% | [14] 76.2% | [17] 99.5%

O=C(CC1Sc2ccccc2NC1=O)NNc1ccc(F)cc1 (stereo not given)
inactive: [1] 95.3% | [2] 84.4% | [3] 86.8% | [4] 57.1% | [5] 93.1% | [6] 71.4% | [7] 71.1% | [8] 92.5% | [9] 78.1% | [10] 98% | [11] 13.6% | [12] 112% | [13] 84.9% | [14] 72.1% | [15] 31% | [16] 94.8% | [17] 92.4% | [18] 31.3%

COc1ccc(CN2C(=O)/C(=C\c3cc(OC)c(OC)c(OC)c3)c3ccccc32)cc1
active: [1] -8.08% | [4] -33% | [5] -53% | [6] 0.884% | [7] -54.1% | [8] 9.31% | [9] 1.15% | [10] 9.87% | [11] 5.28% | [13] 5.55% | [19] -69.6% | [15] -46% | [16] -84.9% | [17] -9.5% | [18] -32%
inactive: [2] 11.8% | [3] 19.6% | [14] 10.4%

CC(C)CCC[C@@H](C)[C@H]1CCC2C3=CCC4C(=O)C=CC(=O)C4C3CC[C@@]21C (stereo not given in full)
active: [1] 8.4% | [5] 2.88% | [6] -28.9% | [7] -46.1% | [8] 8.75% | [9] -5.66% | [11] 9.94% | [19] -66.6% | [15] -61.2% | [16] -25.6% | [17] -3.37%
inactive: [2] 42% | [3] 42.6% | [4] 12.1% | [10] 26.6% | [13] 28.6% | [14] 20.4% | [18] 17.5%

COc1cc(C2CC(=O)Nc3n[nH]c(-c4ccccc4)c32)cc(OC)c1OC (stereo not given)
inactive: [1] 81.6% | [2] 91.8% | [3] 94.1% | [4] 58% | [5] 67.5% | [6] 77.4% | [7] 30.1% | [8] 46% | [9] 75.3% | [10] 102% | [11] 24.6% | [12] 68.5% | [13] 63.9% | [14] 90.7% | [15] 75.5% | [16] 81.2% | [18] 53.3%

O=C1Nc2ccccc2SC1C1SC(=S)N(Cc2ccccc2)C1=O (stereo not given)
inactive: [1] 96.5% | [2] 107% | [3] 113% | [4] 110% | [5] 106% | [6] 53.1% | [7] 100% | [8] 93% | [9] 100% | [12] 53.7% | [13] 94.8% | [14] 37.7% | [15] 63.2% | [16] 90.7% | [17] 88.3% | [18] 94.5%
active: [10] -34.7% | [11] 4.45%

Cc1c(C)c2c(c(C)c1NC(=O)/C=C\C(=O)O)CCC(C)(CCCC(C)CCCC(C)CCCC(C)C)O2 (stereo not given)
active: [2] -85.9% | [4] -13.4% | [19] -93% | [16] 8.15%
inactive: [1] 60.8% | [3] 102% | [5] 72.1% | [6] 45.5% | [7] 66.7% | [8] 61.1% | [9] 33.5% | [10] 80.2% | [11] 71.9% | [13] 70.9% | [14] 53.9% | [15] 66.3% | [17] 20.5% | [18] 20.7%

C=C(C=O)[C@@H]1CC=C(C=O)CC1
inactive: [2] 71.2% | [8] 15.6% | [18] 14.8%
active: [1] -4.9% | [3] -24.7% | [4] -19.7% | [5] -16.6% | [6] -39.9% | [7] 5.01% | [9] -19.3% | [10] -74.6% | [11] -23.2% | [12] -31.1% | [13] -25.9% | [14] -16.7% | [15] -15.7% | [16] -60.4% | [17] -9.83%

C=CC(=O)N[C@@H](Cc1ccc(-c2cc(Cl)cc(Cl)c2)cc1)[C@@H](O)[C@H](O)C(=O)O
inactive: [1] 99.9% | [2] 84.9% | [3] 105% | [4] 79% | [5] 105% | [6] 93.9% | [7] 67.7% | [8] 79% | [9] 98.6% | [10] 109% | [11] 101% | [12] 96.6% | [13] 104% | [14] 101% | [15] 100% | [16] 94.9% | [18] 99.4%

Clc1ccc(-c2nnc(Cn3ccnc3)o2)cc1
inactive: [1] 93.9% | [2] 102% | [3] 113% | [4] 89.3% | [5] 112% | [6] 132% | [7] 115% | [8] 100% | [9] 94% | [10] 115% | [11] 95.8% | [12] 120% | [13] 102% | [14] 103% | [15] 119% | [16] 98.9% | [17] 111% | [18] 87.1%

CC(/C=N/NC(=O)c1cc(-c2ccco2)[nH]n1)=C\c1ccccc1
inactive: [1] 93% | [2] 88.5% | [3] 93.3% | [4] 95.4% | [5] 127% | [6] 57.6% | [7] 110% | [8] 105% | [10] 101% | [11] 86.6% | [12] 91.3% | [13] 102% | [14] 93.9% | [15] 69.9% | [16] 102% | [17] 89.9% | [18] 95%
active: [9] -91.2%

CC/C=C/[C@@H]1C=C[C@@H]2CCC[C@H]2[C@@H]1CC[C@H](O)[C@H](C)N
active: [1] -63.4% | [3] -35.4% | [4] -89.7% | [5] -83.1% | [7] -56.9% | [8] 3.8% | [9] -92.4% | [10] -12.9% | [11] -18.6% | [12] -80.2% | [13] -22.5% | [15] -71.3% | [16] -67.6% | [17] -71.5% | [18] -76.4%
inactive: [2] 91.5% | [6] 12% | [14] 29.2%

Clc1ccc(-c2nnc(-c3ccco3)o2)cc1
inactive: [1] 91.9% | [2] 91.7% | [3] 93.6% | [4] 80.9% | [5] 108% | [6] 72.6% | [7] 99.1% | [8] 96.8% | [9] 86.8% | [10] 99.5% | [11] 93.3% | [12] 113% | [13] 99% | [14] 101% | [15] 112% | [16] 106% | [17] 93.5% | [18] 101%

CCO/C=N/C1=C(C#N)C(c2ccc(OC)cc2)c2c(c3ccccc3n(C)c2=O)O1 (stereo not given)
inactive: [1] 101% | [2] 95.2% | [3] 101% | [4] 91.5% | [5] 105% | [6] 101% | [7] 90.2% | [8] 97.8% | [9] 105% | [10] 106% | [11] 102% | [12] 96.5% | [13] 101% | [19] 104% | [14] 99.2% | [15] 101% | [16] 98.6% | [17] 102% | [18] 103%
